From PubChem BioAssay (NCI) come the findings set out here.

The structures appear in SMILES notation. Compounds without any hit were thinned out: in the full panel of roughly 83,000, 20% have a hit.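 Step 1: grow cells in 96-well plates. Step 2: add test compound at a single concentration. Step 3: incubate 48 h. Step 4: record percent growth.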 Values without a mark were called inactive. The source made the active and inactive calls.

The subject of this experiment is CAKI-1 renal. In words: NCI-60 one-dose screen, 48 h (100 = growth as untreated, 0 = no growth, -100 = all killed). The settings on record: 10 µM unless noted. On the procedure: Growth inhibition of the CAKI-1 human tumor cell line is measured as a screen for anti-cancer activity. Cells are grown in 96 well plates and exposed to the test compound for 48 hours. Compounds are tested at a single concentration, which is 10^-5 M for most compounds. The reported endpoint is percent growth (GI% or GIPRCNT), where numbers from 0 - 100% represent growth inhibition, and numbers from -100% - 0 represent cell death. For example, a value of 40 represents 60% growth inhibition. A value of 0 means no net growth occurred over the course of the experiment. A value of -40 indicates 40% of cells at the beginning of the experiment died by the end of the experiment. A value of -100 means all cells are dead at the end of the experiment.
NCI-60 Human Tumor Cell Lines Screen was performed using the standard one-dose NCI protocol, which is described in more detail at https://dtp.cancer.gov/discovery_development/nci-60/default.htm.
Compounds with GIPRCNT values below 10 were considered active. Activity score was based on GIPRCNT using the following formula: […]
Score is 0 for GIPRCNT values of 100 or above, 50 for GIPRCNT values of 0, and 100 for GIPRCNT values of -100.
On to `CCN1CCN(c2nc(NNC(=O)Cc3ccccc3)nc(N3CCN(C(c4ccccc4)c4ccccc4)CC3)n2)CC1`, for which the growth was 39.5%. With `NC(=NCCCCCCN=C(N)/N=C(\N)Nc1ccc(Cl)cc1)/N=C(\N)Nc1ccc(Cl)cc1` the figure was 10.3%; with `O=C(Nc1ccc2c(c1)C(=O)c1ccccc1-2)c1ccccc1`, 74.7%; with `CCOC(=O)c1sc(NC(=O)COc2ccc(/C=C3\CCc4cc(OC)ccc4C3=O)cc2)nc1C`, 76.7%.

`CNc1nc(NC2CCCC2)nc(Sc2ccc(OC)cc2)n1`: the growth is 0.0278% [100 µM] (active). As for `CN(C)CCCNc1nn2c(=O)c3ccccc3nc2c2ccccc12`, the growth is 20.8%. With `O=C(Nc1nc2ccc(OC(F)(F)F)cc2s1)c1ccc(F)cc1` the figure was 6.43% (active); with `O=[N+]([O-])c1ccc(N=Nc2c(Cl)cc(O)cc2Cl)cc1`, -11.9% (active). With `O=C(NN1C(=O)c2cc(C(=O)O)c(C(=O)O)cc2C1=O)c1ccncc1` the figure was 98.2%; with `NC(=O)c1cc(Cl)ccc1NC(=O)c1ccccc1-c1ccccc1`, 26.4%; with `COc1cc(Cl)cc(-c2nn(-c3cccc(NC(=O)c4cc(C(F)(F)F)cc(C(F)(F)F)c4)c3)cc2-c2ccncc2)c1`, 68.6%. With `C[C@H]1O[C@@H](O[C@H]2[C@@H](O)C[C@H](O[C@H]3[C@@H](O)C[C@H](O[C@H]4CC[C@]5(C)C6C[C@@H](O)[C@]7(C)[C@@H](C8=CC(=O)OC8)CC[C@]7(O)C6CC[C@@H]5C4)O[C@@H]3C)O[C@@H]2C)C[C@H](O)[C@@H]1O` (stereo not given in full), the growth is -100% (active). For `FCc1ncc(-c2ccc(C(F)(F)F)cc2)c(NC2CCCCCC2)n1`, the growth is 0.556% [100 µM] (active). With `COP(=O)(OC)C(c1ccc(O)cc1)(c1ccc(O)cc1)c1ccc(O)cc1` the figure was 94.9%. With `O=C1C=CC(=O)N1c1ccccc1N1C(=O)C=CC1=O` the figure was 85.2%; with `Cc1ccc2nc3c(n2c1)C(=O)C(=O)c1ccccc1-3`, -83% (active). On to `C[C@@H]1C[C@@H]([C@@H](CC2CC(=O)NC(=O)C2)OC(=O)CC(=O)c2ccccc2)C(=O)[C@@H](C)C1`, for which the growth was -2.54% (active). Take `COc1ccc(OC)c(CCn2cncc2-c2c[nH]c3cc(Br)ccc23)c1`: the growth was 35.5%.

Take `N#Cc1ccc(-c2csc(Nc3ccc4nc5n(c(=O)c4c3)CCC5)n2)cc1`: the growth was 102%. With `COc1ccc(CC(=O)Nc2nn3c(-c4cc(C(F)(F)F)cc(C(F)(F)F)c4)nnc3s2)cc1` the figure was 46.2%; with `COc1ccc2c(c1)[n+](=O)c(C(=O)/C=C/c1cc(OC)c(OC)c(OC)c1)c(C)n2[O-]`, 105%. For `CCOc1cc(/C=C/C(=O)CC(=O)/C=C/c2ccc(OC(=O)CNCCN(CC)CC)c(OCC)c2)ccc1OC(=O)CNCCN(CC)CC`, the growth is -30.9% (active). With `CCc1nn2c(-c3ccc(Cl)cc3C)c(-c3cc(OC)c(OC)c(OC)c3)nc2s1` the figure was 55.2%; with `Cc1sc2nc3c4ccccc4c(NCCCN(C)C)nn3c(=O)c2c1C`, 84.4%; with `CC[C@@H](C)/C=C(C)/C=C/C(=O)c1c(O)c(-c2ccc(O)cc2)cn(OC2CC(=O)CCC(C)OC(=O)CC2O)c1=O` (stereo not given in full), -17.1% (active). With `C/C(=C\CCc1ccsc1)CC/C=C(\C)CCCN1CCSCC1` the figure was 87.5%. In the case of `C[C@]12CCC(=O)C=C1CC[C@H]1[C@@H]3C[C@@H](O)[C@](O)(C(=O)CO)[C@@]3(C)C[C@H](O)[C@@]12F`, the growth was 78.5%. With `COc1cc(-c2nc3nc4sc(C)c(C)c4c(=O)n3[nH]2)cc(OC)c1OC` the figure was 61.8%; with `N[C@H](CS)C(=O)O`, 70.4%; with `COc1cc(/C=C/C(=O)C(C(=O)/C=C/c2ccc(OC(=O)CCNc3nnc(C)s3)c(OC)c2)C(=O)CCNc2nnc(C)s2)ccc1OC(=O)CCNc1nnc(C)s1`, -3.62% (active). With `Cc1cc(C)cc(S(=O)(=O)n2ccc(-c3ccc4c(c3)CCC(C)(C)O4)n2)c1` the figure was 72.5%; with `COc1ccc(-c2cc(-c3cccnc3)nc3sc(C(=O)Nc4ccccc4)c(N)c23)cc1OC`, 46.7%. With `O=C1c2cccc3c([N+](=O)[O-])ccc(c23)C(=O)N1CCCCl` the figure was -91.4% [100 µM] (active).

Regarding `COc1ccc(-c2c3c(N)nc(-c4ccncc4)nc3nc3c2c(C)nn3-c2ccccc2)cc1`, the growth is 36%. With `N=C1c2nc3n(c2C(=O)c2nc4n(c21)CCCCC4)CCCCC3`, the growth was 95.1%.

With `CCCCOP(=O)(OCCCC)C(C(=O)OCC)C(CC(=O)OCC)C(=O)OCC` (stereo not given), the growth is 98.4%. Turning to `O=C1/C(=C/c2cccc(Cl)c2)CCc2ccccc21`, the growth was 76.9%.

As for `COc1cccc(/C=N\NC(=O)c2ccncc2)c1O`, the growth was 13.2%. Regarding `CN(C)CCCN=c1cc2c(=O)n(CCCN(C)C)c(=O)c3c(NCCCN(C)C)cc4c(O)n(CCCN(C)C)c(=O)c1c4c3-2`, the growth was 4.58% (active). With `CCN(CC)CCOCC[C@H]1CC[C@H]2[C@@H]3[C@H](C)Cc4cc(OS(N)(=O)=O)ccc4[C@H]3CC[C@]12C` the figure was -73.9% (active).
